The results in this text go back to PubChem BioAssay (EPA / NIEHS).

Calls of active or inactive are those of the source. The calls were made as follows: active = hit-call score of the fitted dose curve at least 0.9, where 1 is the maximum; inactive = score below 0.9.

Assay [1] in a line: ATG_GRE_CIS: Attagene CIS-FACTORIAL HepG2 Assay for human Glucocorticoid Response Elements (GRE) (AID 2282947). Particulars: HepG2 GRE cis-reporter, Attagene multiplex mRNA; actives raise or lower the signal. In short, it runs like this:
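Reporter transcripts read by RT-PCR with capillary electrophoresis fluorescence after a 24 h chemical exposure of HepG2 cells transiently transfected with multiple cis-element reporter units. Gain or loss fitted against DMSO.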

Assay [2] in a line: ATG_ISRE_CIS: Attagene CIS-FACTORIAL HepG2 Assay for human Interferon Regulatory Factor 1 (IRF1) binding to an Interferon-Stimulated Response Element (ISRE) (AID 2282948). Particulars: HepG2 ISRE cis-reporter (Attagene), mRNA transcription readout; actives raise or lower the signal. In short, it runs like this: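 Endogenous transcription factor activity read as reporter transcript abundance via RT-PCR and capillary electrophoresis. HepG2 cells transiently transfected, 24 h chemical exposure. Gain or loss fitted against DMSO baseline.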

Assay [3] can be described thus: ATG_M_32_CIS: Attagene CIS-FACTORIAL HepG2 Assay for M32 Transcription Factor (Internal Marker) (AID 2282949).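 Also: background control marker of the multiplexed CIS panel rather than a real target.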 The conditions noted are these: HepG2 Attagene cis-factorial M32 reporter, mRNA; actives raise or lower the signal. In short, it runs like this: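 HepG2 human liver cells transiently transfected with cis-promoter-driven multiple reporter transcription units, dosed 24 h. Reporter mRNA quantified by RT-PCR, FAM-labelled primer extension, HpaI digest and capillary electrophoresis; bidirectional fit versus DMSO baseline.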

A short description of assay [4]: ATG_M_06_CIS: Attagene CIS-FACTORIAL HepG2 Assay for M06 Transcription Factor (Internal Marker) (AID 2282950). The conditions noted are these: HepG2 Attagene CIS-FACTORIAL M06 internal marker reporter; actives raise or lower the signal. In a few lines:
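Serves as a background control readout. Transfected HepG2 exposed to compounds for 24 h, then reporter transcripts quantified by fluorescent RT-PCR and capillary electrophoresis. Both directions fitted against DMSO baseline.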

For assay [5], the target named is Hypoxia-inducible factor 1-alpha (Homo sapiens) (UniProt Q16665). The experiment in a line: ATG_HIF1a_CIS: Attagene CIS-FACTORIAL HepG2 Assay for human Hypoxia Inducible Factor 1 (HIF1A) (AID 2282951). The conditions noted are these: HepG2 Attagene cis-factorial HIF1a reporter transcription; actives raise or lower the signal. In a few lines: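 Measures endogenous transcription-factor activity through cis-regulated reporter mRNA in HepG2. Cells dosed 24 h; transcripts quantified by RT-PCR with 6-FAM-labelled products separated by capillary electrophoresis; DMSO serves as negative control.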
Chain of Hypoxia-inducible factor 1-alpha (Homo sapiens) (Q16665 whole entry, looked up): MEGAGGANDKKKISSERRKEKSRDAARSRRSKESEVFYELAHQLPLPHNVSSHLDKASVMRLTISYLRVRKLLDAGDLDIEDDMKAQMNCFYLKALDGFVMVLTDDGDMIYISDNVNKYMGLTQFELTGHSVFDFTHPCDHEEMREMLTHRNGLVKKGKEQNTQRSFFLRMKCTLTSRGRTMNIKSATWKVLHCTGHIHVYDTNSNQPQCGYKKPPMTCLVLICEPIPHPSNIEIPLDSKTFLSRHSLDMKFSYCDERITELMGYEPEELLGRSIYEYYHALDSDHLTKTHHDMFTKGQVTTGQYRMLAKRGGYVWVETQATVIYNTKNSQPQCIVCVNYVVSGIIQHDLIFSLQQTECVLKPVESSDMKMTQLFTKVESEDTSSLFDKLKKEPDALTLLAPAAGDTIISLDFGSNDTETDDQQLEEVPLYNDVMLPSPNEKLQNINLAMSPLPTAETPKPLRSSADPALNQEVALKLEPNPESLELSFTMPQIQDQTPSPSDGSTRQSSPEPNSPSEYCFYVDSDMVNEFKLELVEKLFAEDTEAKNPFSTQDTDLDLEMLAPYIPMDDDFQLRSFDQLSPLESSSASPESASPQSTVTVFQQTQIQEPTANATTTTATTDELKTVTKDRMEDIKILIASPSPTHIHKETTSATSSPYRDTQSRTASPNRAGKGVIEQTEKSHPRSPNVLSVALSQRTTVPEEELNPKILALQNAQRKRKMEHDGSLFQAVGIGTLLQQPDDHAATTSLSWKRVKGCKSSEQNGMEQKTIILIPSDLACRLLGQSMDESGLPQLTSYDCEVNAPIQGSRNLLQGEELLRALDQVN

Assay [6] deals with Hepatocyte nuclear factor 6 (Homo sapiens) (UniProt Q9UBC0). The experiment in a line: ATG_HNF6_CIS: Attagene CIS-FACTORIAL HepG2 Assay for human Hepatocyte Nuclear Factor 6 (HNF6) (AID 2282952). Particulars: HepG2 Attagene cis-factorial HNF6 reporter transcription; actives raise or lower the signal. In short, it runs like this: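 First, HepG2 cells were transfected with the multiplexed cis reporter library and dosed with chemical for 24 h. Next, RNA was reverse-transcribed, PCR-amplified and fluorescently labelled. Finally, HpaI-digested fragments were read by capillary electrophoresis.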
Chain of Hepatocyte nuclear factor 6 (Homo sapiens) (Q9UBC0 whole entry, looked up, the tested form may be a part): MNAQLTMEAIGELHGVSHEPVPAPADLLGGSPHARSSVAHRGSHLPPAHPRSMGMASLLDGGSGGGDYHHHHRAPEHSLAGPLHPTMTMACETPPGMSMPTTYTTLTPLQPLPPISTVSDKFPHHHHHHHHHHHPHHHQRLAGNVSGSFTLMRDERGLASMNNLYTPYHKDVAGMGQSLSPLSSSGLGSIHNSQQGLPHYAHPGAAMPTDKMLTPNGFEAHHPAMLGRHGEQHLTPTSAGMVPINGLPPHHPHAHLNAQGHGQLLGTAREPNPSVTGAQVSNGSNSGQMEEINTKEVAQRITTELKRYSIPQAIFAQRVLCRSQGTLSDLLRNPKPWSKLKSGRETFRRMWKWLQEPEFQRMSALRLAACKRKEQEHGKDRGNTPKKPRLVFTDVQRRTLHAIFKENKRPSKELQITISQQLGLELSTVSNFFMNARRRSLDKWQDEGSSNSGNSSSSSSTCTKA

Assay [7] deals with Heat shock factor protein 1 (Homo sapiens) (UniProt Q00613). The experiment in a line: ATG_HSE_CIS: Attagene CIS-FACTORIAL HepG2 Assay for human Heat Shock Transcription Factor 1 (HSE) (AID 2282953). Particulars: HepG2 HSE cis-reporter, Attagene RNA transcription; actives raise or lower the signal. In short, it runs like this:
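Endogenous transcription factor activity in transiently transfected HepG2, read as reporter mRNA by RT-PCR with fluorescent capillary electrophoresis after 24 h. Gain or loss of signal fitted versus DMSO baseline.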

Assay [8] can be described thus: ATG_PXRE_CIS: Attagene CIS-FACTORIAL HepG2 Assay for human Pregnane X Receptor Element (PXRE) (AID 2282957). Particulars: HepG2 Attagene CIS-FACTORIAL PXRE reporter, mRNA; actives raise or lower the signal. In a few lines:
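After a 24 h chemical incubation, total RNA from transfected HepG2 cells was reverse-transcribed and reporter cDNA amplified, FAM-labeled, HpaI-digested and sized by capillary electrophoresis. DMSO served as baseline for bidirectional curve fitting.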

Assay [9] is described as follows: ATG_PPRE_CIS: Attagene CIS-FACTORIAL HepG2 Assay for human Peroxisome Proliferator-activated Response Element (PPRE) (AID 2282958). The conditions noted are these: HepG2 PPRE cis-element reporter, Attagene transcription factor profiling; actives raise or lower the signal. In a few lines:
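Cells are first transfected transiently with the multiplexed reporter library, then dosed for 24 h. Total RNA is reverse-transcribed, amplified, fluorescently end-labeled and HpaI-cut before capillary electrophoresis; activity is fitted bidirectionally against DMSO controls.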

Assay [10] can be described thus: ATG_RORE_CIS: Attagene CIS-FACTORIAL HepG2 Assay for human RAR-related Orphan Receptor Element (RORE) (AID 2282959). The conditions noted are these: HepG2 Attagene cis-factorial RORE reporter, mRNA; actives raise or lower the signal. In a few lines:
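Cells were HepG2 carrying transfected cis-regulated reporter constructs, dosed for 24 hours. Total RNA was reverse-transcribed and reporter cDNA amplified, fluorescently labeled and sized by capillary electrophoresis. Activity was fitted bidirectionally relative to DMSO.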

A short description of assay [11]: ATG_Sox_CIS: Attagene CIS-FACTORIAL HepG2 Assay for human SRY-box transcription factor (SOX) (AID 2282960). Particulars: HepG2 Attagene cis-factorial SOX reporter, mRNA; actives raise or lower the signal. In short, it runs like this:
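Transient MRTU transfection of HepG2; 24 h compound incubation; TriZol RNA, oligo(dT) RT, PCR, 6-FAM primer extension, HpaI cut, CE. Bidirectional fit, DMSO = baseline.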

Assay [12] addresses Transcription factor Sp1 (Homo sapiens) (UniProt P08047). The experiment in a line: ATG_Sp1_CIS: Attagene CIS-FACTORIAL HepG2 Assay for human Specificity Protein 1 (Sp1) (AID 2282961). The conditions noted are these: HepG2 Sp1 cis-reporter transcription, actives raise or lower the signal. In a few lines: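 Endogenous Sp1 activity was gauged in human liver HepG2 cells bearing transfected reporter units under a cis-regulating promoter. After 24 h dosing, reporter mRNA was quantified by RT-PCR with capillary electrophoresis, and activity fitted bidirectionally versus DMSO.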

A short description of assay [13]: ATG_SREBP_CIS: Attagene CIS-FACTORIAL HepG2 Assay for human Sterol Regulatory Element Binding (SREBP) (AID 2282962). Particulars: HepG2 Attagene cis-factorial SREBP reporter, mRNA; actives raise or lower the signal. In short, it runs like this:
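Endogenous SREBP activity read as cis-element-driven reporter transcript in transiently transfected HepG2, 24 h post-dosing; quantified via RT-PCR plus capillary electrophoresis of fluorescent fragments. Gain or loss of signal fitted relative to DMSO baseline.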

For assay [14], the target named is Signal transducer and activator of transcription 3 (Homo sapiens) (UniProt P40763). The experiment in a line: ATG_STAT3_CIS: Attagene CIS-FACTORIAL HepG2 Assay for human Signal Transducer and Activator of Transcription 3 (STAT3) (AID 2282963). The conditions noted are these: HepG2, Attagene cis-factorial STAT3 reporter transcription; actives raise or lower the signal. In short, it runs like this: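 Readout is reporter transcript quantified by RT-PCR and capillary electrophoresis, with 6-FAM primer extension and HpaI digestion. Total RNA is taken 24 h after dosing transiently transfected HepG2 carrying cis-regulated reporter units. Bidirectional fit against DMSO.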
Chain of Signal transducer and activator of transcription 3 (Homo sapiens) (P40763 whole entry, looked up): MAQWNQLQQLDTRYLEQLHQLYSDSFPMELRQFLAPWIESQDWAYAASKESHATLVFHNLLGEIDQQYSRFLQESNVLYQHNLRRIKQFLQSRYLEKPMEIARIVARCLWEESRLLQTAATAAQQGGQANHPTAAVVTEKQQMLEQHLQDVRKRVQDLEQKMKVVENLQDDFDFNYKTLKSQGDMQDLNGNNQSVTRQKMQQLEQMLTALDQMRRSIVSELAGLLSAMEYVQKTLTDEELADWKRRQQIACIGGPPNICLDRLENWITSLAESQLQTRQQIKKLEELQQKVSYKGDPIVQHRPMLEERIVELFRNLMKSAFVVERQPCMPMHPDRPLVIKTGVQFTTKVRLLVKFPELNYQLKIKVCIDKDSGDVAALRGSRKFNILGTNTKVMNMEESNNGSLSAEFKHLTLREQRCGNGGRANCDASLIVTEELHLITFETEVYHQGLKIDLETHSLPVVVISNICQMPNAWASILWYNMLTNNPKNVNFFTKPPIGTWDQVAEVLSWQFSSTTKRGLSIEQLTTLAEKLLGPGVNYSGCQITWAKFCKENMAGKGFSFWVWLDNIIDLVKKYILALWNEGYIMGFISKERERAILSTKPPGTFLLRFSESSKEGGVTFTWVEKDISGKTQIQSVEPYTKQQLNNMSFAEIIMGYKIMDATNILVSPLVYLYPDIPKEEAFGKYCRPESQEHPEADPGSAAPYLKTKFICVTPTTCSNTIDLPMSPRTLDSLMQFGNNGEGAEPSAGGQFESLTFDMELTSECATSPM

A short description of assay [15]: ATG_TA_CIS: Attagene CIS-FACTORIAL HepG2 Assay for human TA Basal Promoter (AID 2282964). Particulars: HepG2 Attagene CIS-factorial TA basal promoter reporter; actives raise or lower the signal. In short, it runs like this:
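Background-control readout: TA basal promoter reporter mRNA, fitted in both directions relative to DMSO. Measured by RT-PCR and capillary electrophoresis 24 hours after treating HepG2 human liver cells transiently carrying multiplexed cis-regulated reporter constructs.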

A short description of assay [16]: ATG_TCF_b_cat_CIS: Attagene CIS-FACTORIAL HepG2 Assay for human T-Cell-Factor with beta-catenin (TCF/b-cat) (AID 2282965). Particulars: HepG2 TCF/beta-catenin cis-reporter transcription, actives raise or lower the signal. In a few lines:
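Measured: reporter mRNA in HepG2 transiently transfected with cis-promoter reporter units, 24 h after chemical addition. Fitting was bidirectional, DMSO as negative control.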

The nature of assay [17]: ATG_MRE_CIS: Attagene CIS-FACTORIAL HepG2 Assay for human Metal Responsive Element (MRE) (AID 2282954). The conditions noted are these: HepG2 MRE cis-reporter transcription, Attagene multiplex; actives raise or lower the signal. In a few lines:
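Endogenous MRE-dependent transcription read as reporter mRNA in transiently transfected human HepG2 cells at 24 h. RNA reverse-transcribed, PCR-amplified, labelled and resolved by capillary electrophoresis; gain or loss relative to DMSO.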

In assay [18] the target is Paired box protein Pax-6 (Homo sapiens) (UniProt P26367). The experiment in a line: ATG_Pax6_CIS: Attagene CIS-FACTORIAL HepG2 Assay for human Paired Box 6 (PAX6) (AID 2282956). Particulars: HepG2 CIS-FACTORIAL PAX6 reporter transcription, RNA readout; actives raise or lower the signal. In a few lines: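 Read-out is reporter transcript level, measured by RT-PCR with fluorescent primer extension and capillary electrophoresis after 24 h dosing of transfected HepG2 cells. Activity in either direction fitted relative to DMSO control.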
Chain of Paired box protein Pax-6 (Homo sapiens) (P26367 whole entry, looked up): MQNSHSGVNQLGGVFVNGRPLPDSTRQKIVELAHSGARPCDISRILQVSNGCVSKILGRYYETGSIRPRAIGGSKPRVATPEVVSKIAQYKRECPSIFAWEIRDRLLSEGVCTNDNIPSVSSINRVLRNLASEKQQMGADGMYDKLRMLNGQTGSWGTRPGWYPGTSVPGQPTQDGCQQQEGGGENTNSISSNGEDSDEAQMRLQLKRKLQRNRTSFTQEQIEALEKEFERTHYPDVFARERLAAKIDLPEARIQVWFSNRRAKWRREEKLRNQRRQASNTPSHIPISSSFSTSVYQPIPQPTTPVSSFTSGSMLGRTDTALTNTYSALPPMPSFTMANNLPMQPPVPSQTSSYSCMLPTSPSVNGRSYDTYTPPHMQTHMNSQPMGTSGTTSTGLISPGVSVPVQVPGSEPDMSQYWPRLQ

Assay [19] in a line: ATG_PBREM_CIS: Attagene CIS-FACTORIAL HepG2 Assay for human Phenobarbital-responsive Enhancer Module (PBREM) (AID 2282955). The conditions noted are these: HepG2 PBREM cis-reporter, Attagene multiplexed transcription; actives raise or lower the signal. In short, it runs like this: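 Fluorescence of labelled reporter cDNA fragments, resolved by capillary electrophoresis, gives mRNA induction in transfected HepG2 cells treated for 24 h; DMSO serves as negative control and baseline.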

Chain of Transcription factor Sp1 (Homo sapiens) (P08047 whole entry, looked up): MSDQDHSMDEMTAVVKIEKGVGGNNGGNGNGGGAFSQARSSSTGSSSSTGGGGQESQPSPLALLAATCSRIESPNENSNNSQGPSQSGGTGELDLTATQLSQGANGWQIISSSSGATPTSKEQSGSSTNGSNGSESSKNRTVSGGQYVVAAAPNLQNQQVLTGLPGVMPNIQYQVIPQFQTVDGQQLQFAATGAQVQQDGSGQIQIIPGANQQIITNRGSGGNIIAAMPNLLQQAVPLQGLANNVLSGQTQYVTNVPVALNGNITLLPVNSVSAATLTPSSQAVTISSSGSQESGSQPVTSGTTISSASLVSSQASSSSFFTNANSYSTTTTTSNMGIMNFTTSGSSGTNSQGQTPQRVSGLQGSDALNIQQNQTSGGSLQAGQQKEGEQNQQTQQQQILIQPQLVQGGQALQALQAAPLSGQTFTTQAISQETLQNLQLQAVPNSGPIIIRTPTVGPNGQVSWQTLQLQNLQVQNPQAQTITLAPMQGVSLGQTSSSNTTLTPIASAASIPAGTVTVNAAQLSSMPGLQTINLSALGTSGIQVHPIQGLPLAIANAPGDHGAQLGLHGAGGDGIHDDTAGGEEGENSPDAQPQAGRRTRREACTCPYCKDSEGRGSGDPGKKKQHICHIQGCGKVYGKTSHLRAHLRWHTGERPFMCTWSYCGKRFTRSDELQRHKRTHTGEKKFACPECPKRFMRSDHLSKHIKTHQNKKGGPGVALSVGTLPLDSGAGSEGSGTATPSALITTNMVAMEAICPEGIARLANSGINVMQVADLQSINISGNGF
Chain of Heat shock factor protein 1 (Homo sapiens) (Q00613 whole entry, looked up): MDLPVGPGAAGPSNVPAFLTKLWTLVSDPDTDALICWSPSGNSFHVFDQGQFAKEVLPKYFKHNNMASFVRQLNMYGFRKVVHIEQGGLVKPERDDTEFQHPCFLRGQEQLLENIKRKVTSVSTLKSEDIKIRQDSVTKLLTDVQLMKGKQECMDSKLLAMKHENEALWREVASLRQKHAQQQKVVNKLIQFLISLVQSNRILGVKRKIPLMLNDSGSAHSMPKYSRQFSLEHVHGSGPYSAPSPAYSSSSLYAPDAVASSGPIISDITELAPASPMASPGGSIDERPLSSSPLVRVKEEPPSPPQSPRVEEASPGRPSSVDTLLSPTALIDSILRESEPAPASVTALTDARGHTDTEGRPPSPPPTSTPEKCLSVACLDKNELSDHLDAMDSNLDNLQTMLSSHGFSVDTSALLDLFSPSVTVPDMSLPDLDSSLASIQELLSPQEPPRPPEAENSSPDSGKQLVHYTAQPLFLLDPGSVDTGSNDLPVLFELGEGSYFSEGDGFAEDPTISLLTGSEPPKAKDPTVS

In general, AC50 refers to the concentration giving half of the maximal activity seen. `CCN(CC)c1ccc(C(=C2C=CC(=[N+](CC)CC)C=C2)c2ccc(S(=O)(=O)O)cc2S(=O)(=O)[O-])cc1`: the compound was called inactive in assay [1], in [2], in assay [3], in assay [4], in [5] and in assay [6]. Further, the result in [7], in [9], in assay [10], in assay [11], in assay [12] and in assay [13] was inactive. The call in assay [14], in assay [15] and in assay [16] was inactive. Besides, the AC50 in assay [8] is 63.4 µM (active).

For `CC1(C)[C@@H]2CC[C@@]1(C)[C@H](O)C2`, the compound was classed as inactive in [1], in assay [2], in assay [3], in assay [4], in [6] and in [7]. For the same compound, the result in [17], in assay [18], in [8], in assay [10], in assay [11] and in assay [12] was inactive. The compound was called inactive in assay [13], in assay [14] and in assay [16]. Further, the concentration at half-maximal activity (AC50) in [5] is 100 µM (active).

Regarding `Cc1cc(C2(c3cc(C)c(O)cc3C)OS(=O)(=O)c3ccccc32)c(C)cc1O`, the call in assay [1], in [2], in assay [3], in assay [4], in assay [5] and in [6] was inactive. Moreover, the call in assay [17], in assay [19], in [18], in assay [10], in assay [11] and in assay [12] was inactive. Moreover, the compound was called inactive in assay [13], in assay [14], in assay [15] and in assay [16]. Further, the concentration at half-maximal activity (AC50) in assay [8] was 24.2 µM (active).

Consider `C/C=C(\C)C(=O)OCc1ccccc1`, for which the call in assay [1], in [2], in assay [3], in assay [4], in [5] and in assay [6] was inactive. Further, the call in assay [7], in [17], in assay [8], in [10], in assay [11] and in assay [13] was inactive. Besides, the compound was classed as inactive in assay [14].

Regarding `CC(C)(COC(=O)c1ccccc1)COC(=O)c1ccccc1`, the outcome in assay [1], in [2], in assay [3], in assay [4], in assay [6] and in assay [7] was inactive. Further, the outcome in [19], in assay [9], in assay [11], in assay [12], in assay [13] and in assay [14] was inactive. Besides, the result in assay [15] and in [16] was inactive. Also, the values for the AC50 in assay [5] and in [8] were 47.2 µM (active) and 34.7 µM (active), respectively.
